Here are results for 95 compounds from PubChem BioAssay AID431 (Sanford-Burnham Center for Chemical Genomics, 2006).

The campaign covered roughly 63,000 compounds. About 1,100 (1.7%) were called active. Shown is part of a subset that was picked to be rich in actives. Results with a measured potency or affinity are listed apart. A number with no mark means an inactive call.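 Rule for the calls: active = compounds whose percent cytotoxicity in the single-dose primary screen, scaled between solvent and toxic-drug controls, exceeds 50; inactive = the rest.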

This test can be described thus: cytotoxicity in KRAS-transformed pancreatic duct cells, primary screen, cell-based, fluorescence, HTS (AID 431).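 Note: 0% = DMSO solvent wells and 100% = doxorubicin-treated wells.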 As to conditions: HPDE-C7K KRASV12 cells, Alamar Blue viability, 48 h; at 10 µM; stronger effect = higher value.
Regarding `O=C(Cn1ncc2c(=O)oc3ccccc3c21)N1CCN(C(=O)c2ccco2)CC1`, the cytotoxicity is 0.4%. In the case of `Cc1occc1-c1nc(-c2ccccn2)no1` it was -13.5%. The value for `c1ccc(CNc2nc3ccccc3[nH]2)cc1` was -13.8%; that for `Cc1ccc(S(=O)(=O)NC(=NCC(=O)O)c2ccccc2)cc1` was 5.9%; that for `CCCn1c(=O)c2ccccc2n2c(SCCOc3ccc(OC)cc3)nnc12` was -17.4%. Turning to `Cc1cccc(OCCn2c(=O)n(C)c3ccccc32)c1`, the cytotoxicity is 2.1%. For `COc1ccc(-c2cc(C(=O)Nc3ccccc3SC)no2)cc1OC`, the cytotoxicity is 1.4%. Regarding `CC(C)(C)OC(=O)N1CCC(c2c(C(=O)O)cnn2-c2ccccc2Cl)CC1`, the cytotoxicity was 1%. In the case of `CC1CN(S(=O)(=O)c2ccc(NC(=O)c3ccco3)cc2)CC(C)O1` (stereo not given), the cytotoxicity is -0.1%. On to `CCn1c(=O)cc(OCC(=O)N2CCN(C(=O)c3ccco3)CC2)c2ccccc21`, for which the cytotoxicity was -0.6%. For the compound `CCOc1cc(C(=O)N2CCOCC2)ccc1OCc1ccccc1`, the cytotoxicity was -7.3%. As for `N#CC1=C(N)Oc2cc(O)ccc2C1c1ccccc1` (stereo not given), the cytotoxicity is 1.7%. Consider `COc1ccc(CCNC(=O)c2cnn3cccnc23)cc1OC`, for which the cytotoxicity is -0.5%.

For `COc1cc(Nc2cc(C)nc3nc(C)nn23)cc(OC)c1OC`, the cytotoxicity was -6%.

On to `O=C(Nc1ccc(N2CCN(c3ccc(O)cc3)CC2)cc1)Oc1ccccc1`, for which the cytotoxicity was 65.7% (active). Take `Nc1nc2nonc2nc1N1CCCCC1`: the cytotoxicity is -2.7%.

As for `Cc1[nH]nc2c1C(C(C)C)C(C#N)=C(N)O2` (stereo not given), the cytotoxicity was 7.9%. Regarding `O=C(Nc1ccccc1Cl)c1c(F)c(F)c(F)c(F)c1F`, the cytotoxicity is 0.3%. In the case of `COc1cccc2cc(C(=O)C3=C(O)C(=O)N(CCCN4CCOCC4)C3c3ccncc3)oc12` (stereo not given), the cytotoxicity is 3.9%. `O=C(O)Cn1cnc2scc(-c3cccs3)c2c1=O`: the cytotoxicity was 6.1%. As for `O=C(O)C1C2C=CC3(CN(Cc4ccccn4)C(=O)C13)O2` (stereo not given), the cytotoxicity was 76.1% (active). For the compound `CCOC(=O)CSC1=C(C#N)C(c2ccco2)C(C(=O)OCc2ccccc2)=C(C)N1` (stereo not given), the cytotoxicity was 61% (active).

With `CCOC(=O)CSc1nc2cc(C)ccc2cc1C#N`, the cytotoxicity is -2.4%.

With `COc1ccc(S(=O)(=O)N2CCN(c3ncnc4c(-c5ccccc5)nsc34)CC2)cc1`, the cytotoxicity is -20.8%. The value for `CCOC(=O)C1=C(C)OC(N)=C(C#N)C1c1ccc(OC)c(C)c1OC` (stereo not given) was 2.9%; that for `COC(=O)c1ccc(C(=O)OC)c(NS(C)(=O)=O)c1` was -2.8%; that for `O=C(CSc1nnc(-c2ccccn2)n1Cc1ccccc1)N1CCCC1` was -3%. In the case of `COc1ccc(Nc2cc(C)nc(-n3nc(C)cc3C)n2)cc1`, the cytotoxicity was 79.2% (active).

For the compound `Cc1nnc(SCCn2c(N3CCN(C)CC3)nc3c2c(=O)n(C)c(=O)n3C)s1`, the cytotoxicity is 3.6%. As for `CCCc1cc(C(=O)Nc2ccc(C)cc2)no1`, the cytotoxicity was -1.5%. Consider `CCN1CCN(c2ncc3c(n2)CC(c2ccc(OC)c(OC)c2)CC3=O)CC1` (stereo not given), for which the cytotoxicity was 14.6%. Regarding `Cn1nnnc1SCC(=O)N1CCc2ccccc2C1`, the cytotoxicity was -12.2%.

With `O=C(O)CCCNS(=O)(=O)c1cccs1`, the cytotoxicity is 8%. For `O=C(Nc1cccc(-c2nnc(-c3ccccc3)o2)c1)c1ccco1`, the cytotoxicity was 3.5%. As to `COc1ccc(N2CCN(CC(=O)Nc3nc4c(s3)CC(C)CC4)CC2)cc1` (stereo not given), the cytotoxicity was 32.4%. The value for `COc1ccc(-n2ccnc2SCC(=O)NCc2ccc3c(c2)OCO3)cc1` was 3.4%. For the compound `CC(NC(=O)Nc1nccs1)(C(F)(F)F)C(F)(F)F`, the cytotoxicity is -3.9%.

With `COc1ccc(Oc2cn[nH]c2-c2ccc(O)cc2O)cc1`, the cytotoxicity is 24.9%. Turning to `CC(CN1CCCCC1)OC(=O)c1cc2ccccc2o1` (stereo not given), the cytotoxicity was -6.7%.

As for `O=C1CC(c2cccs2)c2cc3c(cc2N1)OCCO3` (stereo not given), the cytotoxicity is 2.9%. With `FC(F)(F)c1cc(-c2ccco2)nc(-n2nnc3ccccc32)n1`, the cytotoxicity was 3.9%. For `CC1CCc2c(sc3ncnc(SCC(=O)N4CCN(C(=O)c5ccco5)CC4)c23)C1` (stereo not given), the cytotoxicity is 2.5%.

As to `N#CC(C(=O)NC1CCCCC1)c1nc2ccccc2nc1N1CCCCC1` (stereo not given), the cytotoxicity is -0.2%.

As to `CS(=O)(=O)N1CCC(NC(=O)Cc2ccccc2)CC1`, the cytotoxicity is -2.1%.

As to `CCN1CCN(c2ncc(C(=O)Nc3cc(Cl)ccc3OC)c3ccccc23)CC1`, the cytotoxicity is 75.3% (active). `CC(=O)Nc1cc(-c2nn3c(C)nnc3s2)ccc1C`: the cytotoxicity is 6.7%. In the case of `COc1ccc(Nc2nc(OC)nc(N3CCN(c4ccc(OC)cc4)CC3)n2)cc1`, the cytotoxicity was 8.4%. On to `COc1cccc(S(=O)(=O)Nc2ccc(C(=O)NCc3ccco3)cc2)c1`, for which the cytotoxicity is -28.4%. As to `Cc1ccc(-c2nn(C)c(=O)c3ccccc23)cc1CNC(=O)CN1CCOCC1`, the cytotoxicity is 4.3%.

Turning to `O=C(NCc1cccc(F)c1)c1noc2c1CCCC2`, the cytotoxicity is -1.2%. In the case of `Cc1c(NC(=O)NC(=O)c2ccc(F)cc2)c(=O)n(-c2ccccc2)n1C` it was -11.2%. As to `CC(=O)Nc1ccc(NC(=O)Oc2ccccc2)cc1`, the cytotoxicity is -2.5%. Regarding `COc1ccc(OC)c(S(=O)(=O)n2nnc3ccccc32)c1`, the cytotoxicity is 11.6%. For the compound `CCC(C)n1ncn(-c2ccc(N3CCN(c4ccc(OCC5COC(Cn6cncn6)(c6ccc(Cl)cc6Cl)O5)cc4)CC3)cc2)c1=O` (stereo not given), the cytotoxicity is 68.7% (active). In the case of `COc1ccc(OC)c(Nc2cc(C(=O)NCCCN3CCOCC3)c3ccccc3n2)c1` it was 1.8%; in that of `c1cc2c(cc1Nc1nc(-c3ccc4c(c3)OCO4)cs1)OCCO2`, 56.7% (active); in that of `Cc1csc(NC(=O)c2nc(-c3ccccc3)n(-c3ccccc3)n2)n1`, -19.1%. In the case of `OC1C=CSc2nc3ccccc3n21` (stereo not given) it was -17.8%.

Consider `CCn1c(=N)c(C(=O)NCc2cccnc2)cc2c(=O)n3cccc(C)c3nc21`, for which the cytotoxicity was 1.8%. As for `O=C(CCN1Cc2ccccc2C1)c1ccc2c(c1)OCCO2`, the cytotoxicity was -11.8%. For `COc1ccc(OC)c(C2=Nn3c(nnc3-c3cc(OC)c(OC)c(OC)c3)SC2)c1`, the cytotoxicity was 10.4%. As to `CCOc1ccc(-c2nnn(CC(=O)Nc3cc(OC)cc(OC)c3)n2)cc1OCC`, the cytotoxicity is -1.3%. As for `Cc1ccc(C(=O)CSc2nnc(CNc3ccc(C)cc3C)n2Cc2ccco2)cc1`, the cytotoxicity was 30.1%. The value for `CC(=O)Nc1nc(C)c(-c2csc(Nc3ccc(O)cc3)n2)s1` was 63.2% (active). Consider `Clc1ccccc1CN(Cc1ccccc1)c1ncnc2nc[nH]c12`, for which the cytotoxicity is 115% (active). In the case of `CCCCn1nc(NC(=O)c2cccs2)c2cc3cc(OC)ccc3nc21` it was 23.2%; in that of `CC(C)c1ccc(NC(=O)C(c2ccccc2)N2CCN(C(=O)c3ccco3)CC2)cc1` (stereo not given), -11.8%.

Take `O=C(Cn1cc2c(n1)CCCCC2)N1CCCCC1`: the cytotoxicity was 5.5%. The value for `Cc1nc2cc(C(F)(F)F)ccc2n1C1CCN(CC(=O)N2CCOCC2)CC1` was -14.7%; that for `COc1ccc(CNC(=O)C2CC(c3ccc(F)cc3)=NO2)cc1` (stereo not given) was 1.6%. The value for `CC(=O)c1cc2c(cc1NC(=O)CSc1nnc(C)s1)OCO2` was 11.3%. The value for `COc1ccccc1NC(=O)CSc1nnc(C)n1Cc1ccccc1` was -12.1%; that for `CCC(c1nnnn1C1CCCCC1)N1CCN(C2CCCC2)CC1` (stereo not given) was 3.5%; that for `Cn1c(=O)[nH]c(=O)c2c1nc(Sc1ncccn1)n2CCCc1ccccc1` was 3.9%. With `COc1ccc(C(C)=O)cc1COC(=O)c1c(C)noc1C`, the cytotoxicity is 18.5%.

On to `Nn1c(Nc2ccccc2)nc2sc3c(c2c1=O)CCC3`, for which the cytotoxicity was 61.4% (active). As for `O=C(CSc1nc(Nc2ccccc2)nc(N2CCOCC2)n1)N1CCCC1`, the cytotoxicity is 5.4%. Take `Cn1nc(-c2ccc(Cl)cc2)c2cc(C(=O)NCCCN3CCCC3)sc21`: the cytotoxicity is 54.3% (active).

`CCOC(=O)CS(=O)(=O)c1nc(-c2ccccc2)cc(C(F)(F)F)n1`: the cytotoxicity is 34.5%. As to `CCC(C)NC(=O)c1c(N)n(/N=C/c2cccnc2)c2nc3ccccc3nc12` (stereo not given), the cytotoxicity was 51.8% (active). The value for `CCOC(=O)c1c(C)oc2c1cc(O)c1ccccc12` was 14%. In the case of `COc1ccc2c(c1)CCc1c(C(=O)NCc3ccc(F)cc3)noc1-2`, the cytotoxicity is 1.6%. In the case of `Cc1ccc(S(=O)(=O)NCC(=O)OCC(=O)c2cccs2)cc1` it was 4.8%. In the case of `Cc1ccc(NC(=O)CSC2=C(C#N)C(c3ccco3)C3=C(CC(C)(C)CC3=O)N2)cc1` (stereo not given) it was 54.3% (active). With `O=c1oc(-c2cccs2)nc2sc3c(c12)CCCCC3`, the cytotoxicity is 43.5%. In the case of `COc1ccc(OCC(O)Cn2c(=N)n(Cc3ccccc3)c3ccccc32)cc1` (stereo not given), the cytotoxicity was 22.1%. The value for `N#CC1=C2SCC(O)(c3ccccc3)N2C(=O)CC1c1ccccc1` (stereo not given) was 65.7% (active); that for `Cc1sc2ncnc(NCc3ccco3)c2c1C` was 0.5%; that for `Cc1cc(NC(=O)COc2ccc(N(C)S(=O)(=O)c3ccccc3)cc2)no1` was -0.8%. In the case of `O=C(Nc1ccccc1Cl)N1CCN(c2ccc3nnc(-c4ccc(F)cc4)n3n2)CC1` it was 19.5%; in that of `COc1ccc(OC)c(-n2cnc3cc(C(=O)O)ccc32)c1`, -15.9%; in that of `CC(=O)c1ccc(NC(=O)CSc2nnc(Cn3c(=O)sc4ccccc43)n2C)cc1`, -1.4%. As for `CCOC(=O)N1CCN(C(=O)C2CC(=O)N(c3ccc(OC)cc3)C2c2ccc(OC)cc2)CC1` (stereo not given), the cytotoxicity was -8.1%. For the compound `Cc1ccc(N2CCN(CC(O)COC3CCCCC3)CC2)cc1` (stereo not given), the cytotoxicity was 42.6%. For the compound `Cc1cccc(OCCCc2c(C)n[nH]c2C)c1`, the cytotoxicity is 12.8%.
